Screening results (PubChem BioAssay)
In the library only some 3.7% were active in any assay of this set; here they are far more common.
PfHsp90 set2: inhibits growth of yeast expressing Plasmodium falciparum Hsp90. inhibition, % at 9.4 µM. S. cerevisiae expressing PfHsp90, BacTiter-Glo ATP, 48 h; yeast lacking PDR1 and PDR3 efflux regulators. AID 504621. hit rate 0.32% among 310,000;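 active means every replicate shows inhibition above about 80%, whatever the replicate mean, limit read from the data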;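 further: 0% = DMSO neutral controls and 100% = 20 µM radicicol positive controls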
TIM10 inh: growth inhibitors of TIM10 yeast strain; S. cerevisiae TIM10 strain growth, BacTiter-Glo luminescence, 24 h; inhibition, % at 10 µM; hit rate 1.4% among 330,000; AID 463195;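 active means inhibition of 40% or more at the single tested concentration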;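 further: wild-type TIM10 isogenic control strain grown at permissive 25 °C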
NALP3 yeast inh: blocks the NALP3 inflammasome reconstituted in yeast. hit rate 0.39% among 330,000. inhibition, % at 10 µM. AID 2825. Yeast reconstituted NLRP3/ASC/caspase-1, beta-gal luminescence, 24 h;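 active means inhibition of 50% or more; inactive means inhibition below 50%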;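 further: plate controls were induced DMSO wells for no effect and uninduced yeast grown without galactose for full effect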
tim23-1 inh: tim23-1 yeast growth inhibition; S. cerevisiae tim23-1 growth, BacTiter-Glo luminescence, 24 h; inhibition, % at 20 µM; hit rate 1.3% among 330,000; AID 463212;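 active means growth inhibition of the mutant yeast at or above 50%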;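 further: temperature-sensitive mutant grown at 25 °C; plate controls were DMSO-treated mutant yeast for no effect and medium wells lacking yeast for full effect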
tim10-1 inh: inhibits growth of tim10-1 mutant yeast | S. cerevisiae tim10-1 ts strain growth, BacTiter-Glo, 24 h | inhibition, % at 20 µM | hit rate 2.2% among 330,000 | AID 463190;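 active means inhibition of at least 40%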;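 further: mutant grown at 25 °C; 0% = DMSO wells with yeast and 100% = wells holding no yeast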
tim10-1 conf: tim10-1 yeast growth inhibition, confirmed. shares compounds with tim10-1 inh. S. cerevisiae tim10-1 ts strain growth, BacTiter-Glo, 24 h. inhibition, % at 20 µM. hit rate 56% among 7,400. AID 463213;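 active means inhibition of yeast growth at or above a set limit in either of two repeat tests at 20 µM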;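 further: tim10-1 mutant grown at permissive 25 °C to find synthetic lethal compounds; 0% = DMSO yeast wells and 100% = medium wells without yeast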
* = called active by the depositor; / = no result given.

SMILES | PfHsp90 set2 | TIM10 inh | NALP3 yeast inh | tim23-1 inh | tim10-1 inh | tim10-1 conf
CC(=O)c1cccc(NC(=S)NC(=O)c2cccc(Cl)c2)c1 | 1.1 | 21.4 | 24.7 | 36.6 | 44.9* | 14.6
COc1ccc(CC(=O)N/N=C/c2ccc(Cl)s2)cc1OC | 3.0 | 26.4 | 7.9 | 28.6 | 49.5* | 23.8
CCOC(=O)NC1(NC2CCCCC2)Oc2ccccc2O1 | -3.3 | 36.5 | 12.9 | 46.0 | 40.1* | 28.1
Cc1ccc(CN2CCSc3ccc(C(=O)NCC4CCCO4)cc32)cc1 (centres undefined) | -14.0 | 21.3 | -1.8 | 44.4 | 41.1* | 16.5
Cc1cc(Cl)c2oc(C(=O)N(C)C3CCOC3)c(C)c2c1 (centres undefined) | 2.2 | -10.1 | 43.4 | 40.4 | 40.6* | -9.9
COc1ccccc1N1CCN(C(=O)C2c3ccccc3Oc3ccccc32)CC1 | / | 23.9 | 1.3 | 32.7 | 45.2* | 20.4
Cc1cccc(C(C(=O)NC2CCCC2)N(C(=O)c2csnn2)C2CCCC2)c1 (centres undefined) | 0.0 | 16.3 | -3.0 | 15.5 | 15.3 | /
Cc1cc(C)c2nc(N(CCCN(C)C)C(=O)c3ccc(S(=O)(=O)N4CC(C)OC(C)C4)cc3)sc2c1 (centres undefined) | 22.8 | 16.4 | 18.8 | 13.5 | 22.6 | /
CC(C)COC(=O)c1cccc2c1-c1ccccc1/C2=N\O | -24.9 | 25.9 | 5.6 | 8.3 | 33.6 | /
Cc1ccc2c(C)c(C(=O)N3CCN(Cc4ccc5c(c4)OCO5)CC3)oc2c1C | 8.3 | 20.5 | 20.3 | 42.7 | 46.9* | 8.2
CN(C)c1ccc([C@@H]2[C@@H]([N+](=O)[O-])[C@H]3C=Cc4ccccc4N3[C@H]2C(=O)c2ccc(Cl)cc2)cc1 | -5.4 | 17.3 | 10.1 | 33.3 | 44.8* | 25.8
O=C(NCc1ccc(Cl)c(Cl)c1)C1CCCC1 | / | 5.0 | 39.5 | 7.5 | -18.5 | /
COc1ccccc1NC(=S)NC(=O)/C=C/c1ccco1 | -43.7 | 18.7 | 15.8 | 20.1 | 32.3 | /
CN(C1CCCCC1)S(=O)(=O)c1ccc(NC(=O)c2ccco2)cc1 | -14.0 | 11.4 | 42.0 | 42.3 | 44.1* | 29.1*
Cc1nc(-c2ccc3c(c2)OCO3)cs1 | / | -0.9 | 15.7 | 7.9 | -8.0 | /
Cc1nnc(-c2ccccc2)nc1N1CCOCC1 | 1.6 | 0.0 | 0.6 | 10.2 | -8.7 | /
COc1ccc(C(=O)C[n+]2cc(-c3ccc(OC)cc3)n3c2CCCC3)cc1 | -18.7 | -0.5 | 5.4 | -0.4 | 11.5 | /
C/C(=N\NC(=S)NCc1ccccc1)c1ccc(Cl)s1 | -34.5 | 39.2 | 16.5 | 4.6 | 41.3* | 32.5*
Cc1cc(Cl)c2oc(C(=O)N(CCO)Cc3ccccc3)c(C)c2c1 | -0.8 | -5.2 | 17.1 | 31.6 | -9.0 | /
COc1cc2c(cc1OC)CN(CCC(=O)c1ccc(Br)cc1)CC2 | / | 3.6 | 2.9 | 21.1 | 49.6* | 32.6*
COc1ccc(-c2ccnc3nc(Sc4ncc(C(F)(F)F)cc4Cl)nn23)cc1 | 5.4 | 32.1 | 17.5 | 45.7 | 50.5* | 29.4
CCCCN(CC)c1nc(-c2ccncc2)nc2ccccc12 | -64.6 | 25.1 | 30.0 | 38.6 | 43.1* | 15.3
Cc1ccc(-c2csc(NCCn3c(-c4ccncc4)nc4ccccc43)n2)cc1 | 40.3 | -3.8 | 5.8 | -1.8 | 33.4 | /
CCOC(=O)Cc1cc(-c2ccc(O)cc2)nc2ccc3ccccc3c12 | -20.4 | 19.2 | 19.2 | 21.6 | 41.8* | 24.5
COc1cc(NC(=O)c2ccc(C(C)(C)C)cc2)c(OC)cc1NC(=O)CN1CCCCC1 | -8.6 | -5.1 | 23.2 | 32.0 | 4.6 | /
SMILES | PfHsp90 set2 | TIM10 inh | NALP3 yeast inh | tim23-1 inh | tim10-1 inh | tim10-1 conf
Cc1ccc(N(CC(=O)N2CCCCCC2)S(=O)(=O)c2ccccc2)cc1 | -0.7 | -2.8 | 19.7 | 26.0 | 17.0 | /
CN(c1ccccc1)S(=O)(=O)c1ccc(NC(=O)c2ccco2)cc1 | 0.1 | 28.3 | 13.4 | 43.6 | 33.0 | /
CC(=O)Nc1nccc(-c2cc(-c3ccccc3)no2)n1 | / | 8.4 | 20.3 | 1.7 | -5.6 | /
N/C(=N\OC(=O)COc1ccc2ccccc2c1Br)c1ccccn1 | -26.8 | 36.2 | 34.7 | 31.2 | 43.2* | 54.9*
O=C(NC(=S)NNC(=O)c1ccccc1[N+](=O)[O-])c1ccc(Br)cc1 | 13.4 | 36.5 | 30.0 | 49.1 | 40.7* | 44.4*
Cc1ccc(OCC(=O)N/N=C\c2cn(C)c3ccccc23)c([N+](=O)[O-])c1 | -13.9 | 12.8 | -0.5 | -2.6 | 40.8* | 14.7
Cc1cc(C)c(-c2c(O)c3cccnc3n(C)c2=O)c(C)c1 | / | 1.9 | 0.8 | -2.1 | -1.3 | /
COc1ccc(-c2ocnc2C(=O)N2CCN(C(=O)C(c3ccccc3)c3ccccc3)CC2)cc1 | 7.6 | -6.9 | 20.2 | 21.1 | 8.1 | /
CCOC(=O)c1ccc(N=c2ssnc2Cl)cc1 | 11.3 | 26.0 | 15.4 | 29.3 | 41.0* | 40.0*
O=C(/C=C\c1ccccc1[N+](=O)[O-])Nc1ccccc1 | 10.3 | -10.6 | 42.2 | 4.4 | -28.0 | /
CCOc1cc(/C=C2\N=C(SC)SC2=O)cc([N+](=O)[O-])c1OC(C)=O | 26.3 | 15.4 | -29.6 | 45.9 | 41.8* | 25.6
CN(C)c1ccc(C(=O)c2ccc(O)cc2O)cc1 | -10.2 | 20.2 | 32.9 | 49.4 | 40.9* | 26.6
O=C(NCCc1ccccc1)c1ccco1 | -6.8 | -4.4 | 11.4 | 6.1 | 4.1 | /
CCC(C)Oc1nc(C)cc(C)c1S(=O)(=O)c1ccccc1C (centres undefined) | 6.2 | 24.3 | -3.8 | 42.0 | 44.1* | 22.6
Fc1ccc(-n2nnnc2-c2cnc(-c3cccs3)nc2C(F)(F)F)cc1 | / | 32.7 | -18.2 | 13.1 | 40.5* | 19.0
CN1CCC(N(C)C(=O)/C(C#N)=C\c2ccc(OC(F)F)cc2)CC1 | -4.2 | / | / | / | / | /
Cc1cc(C)nc(NN=C(c2ccccc2)c2ccccc2)n1 | 10.5 | 25.3 | 18.3 | 42.4 | 46.6* | 24.0
CC(C)NC(=O)/C(C#N)=C/c1ccc2c(c1)OCCO2 | 4.4 | 10.7 | 13.1 | 29.8 | 42.8* | 34.5*
CCOc1ccc(C(=O)CCC(=O)N2CCN(S(=O)(=O)c3cccc(F)c3)CC2)cc1 | -7.3 | 8.5 | 12.4 | 28.9 | 14.3 | /
O=C(Cc1cccc(F)c1)N1CCOCC1 | 0.1 | / | / | / | / | /
O=C(NC1CCCCCC1)C1CCC(=O)N(Cc2ccccc2F)C1 (centres undefined) | -0.2 | 1.9 | 18.2 | 8.9 | 20.6 | /
CN(C)S(=O)(=O)c1cccc(NC(=S)NN=C(Cc2ccccc2)Cc2ccccc2)c1 | -45.3 | 21.9 | 10.2 | 41.0 | 43.6* | 22.0
COc1ccc(Br)c(-c2nnc(CS(=O)(=O)c3ccccc3)o2)c1 | 1.5 | 24.4 | 0.5 | 48.0 | 45.9* | 38.8*
O=C1CN(c2nc(-c3cccnc3)nc3sc4c(c23)CCCC4)CCN1 | / | 29.8 | 1.2 | -77.7 | 42.3* | 15.2
O=C(Cn1ncc(Cl)c(Cl)c1=O)Nc1ccc2c(c1)OCO2 | -18.6 | -5.4 | 19.7 | -9.1 | -21.1 | /
O=C(CCc1ccccc1)C(=O)N1CCCC(C(=O)c2cccc(Cl)c2)C1 (centres undefined) | -20.6 | 25.1 | 22.2 | 22.9 | 40.0* | 27.8
